Screening data deposited in PubChem by National Center for Advancing Translational Sciences (NCATS).
ATXN2 expr inh: inhibitors of ATXN2 expression; HEK-293 ATXN2-luciferase reporter, luminescence, 24 h; Potency, µM (doses to about 57 µM), for inactives: at the highest dose activity change, negative = inhibition, actives largely listed as inhibitors; 0.72% of 360,000 active; also: % is scaled to controls: 0 for no effect and ±100 for the full control effect; nearly all actives have a fitted effect of over 55% in size
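qHTS (up to 57 uM final) was run with 24 h compound exposure of reporter cells at 37 °C. Each well was multiplexed: SteadyGlo luminescence measured ATXN2-luciferase expression after a fluorogenic Gly-Phe-AFC viability readout (25 uM final).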
HepG2 tox: counter-screen for TGF-b inhibitors: cytotoxicity in HepG2 cells; HepG2 CAGA-GFP viability, ATP luminescence, 18 h; Potency, µM (top dose mostly 46.1 µM), for inactives: at the top dose activity change, negative = cytotoxicity, usual class: cytotoxic; 0.76% of 410,000 active
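CellTiter-Glo luminescence gave cytotoxicity after 18 hours at 37 degrees C. The cells were HepG2 CAGA-GFP in 1% FBS DMEM, stimulated with 500 pg/mL TGF-beta after compound addition. %Activity was normalised to no-cell wells (complete cell-killing) and DMSO (no toxicity), and curves were fitted and classified.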
TGFb inhibitor: blocks TGF-b signaling. 1.2% of 410,000 active. Potency, µM (titrated, usually from 46.1 µM), without a hit: top-dose activity, negative = inhibition, hits mostly inhibitors. AID 588855. HepG2 CAGA-GFP TGF-b/SMAD3 reporter, GFP fluorescence, 18 h; TGF-beta stimulated, 500 pg/mL final; also: % is scaled to controls: 0 for no effect and ±100 for the full control effect; nearly all actives have a fitted effect of over 65% in size
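Smad-responsive CAGA-GFP expression was quantified in HEPG2 cells exposed to compounds and 500 pg/mL final TGF-beta for 18 h at 37 degrees C; unstimulated wells defined full inhibition.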
TDP1 cell CPT: DT40-hTDP1 cell growth loss with CPT; chicken DT40 Tdp1-/-;hTDP1 cells + 20 nM CPT, ATP luminescence, 48 h; 12% of 420,000 active; AID 686979; Potency, µM (titrated, usually from 46.2 µM), without a hit: at the highest dose activity change, negative = growth inhibition, most hits filed as inhibitors; also: % is scaled to controls: 0 for no effect and ±100 for the full control effect; nearly all actives have a fitted effect of over 55% in size
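Chicken DT40 Tdp1-/- cells stably complemented with human TDP1 were seeded at 400 cells/well in medium containing 20 nM camptothecin, exposed to pin-transferred compounds, and grown at 37 °C for at least 48 hr. Viability was read as ATP luminescence.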
TDP1 cell noCPT: qHTS for Inhibitors of human tyrosyl-DNA phosphodiesterase 1 (TDP1): qHTS in cells in absence of CPT. Potency, µM (top dose mostly 46.2 µM), for inactives: at the top dose activity change, negative = growth inhibition, hits mostly inhibitors. DT40 Tdp1-/- hTDP1 cells, no CPT, ATP luminescence, 48 h. 15% of 420,000 active; also: % is scaled to controls: 0 for no effect and ±100 for the full control effect; nearly all actives have a fitted effect of over 55% in size
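Cells were dispensed at 400 per well, compounds added by pin tool, plates incubated ≥48 hr at 37 °C, then CellTiter-Glo added for 30 min at room temperature before luminescence reading. Line: DT40 Tdp1-/- complemented with hTDP1; camptothecin omitted.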
ATXN viability: reduces viability in counter-screen for ATXN expression inhibitors | S2 cells (HEK-293 line with an ATXN2-luciferase reporter) viability, CellTiter-Fluor protease fluorescence, 24 h | Potency, µM (highest dose often 56.7 µM), actives largely listed as cytotoxic | 0.49% of 400,000 active | AID 651635; also: nearly all actives have a fitted effect of over 40% in size
An asterisk follows results filed as active; i = inactive; ? = inconclusive; nt = no result given; ! = a repeat was not active. Hits are enriched below; roughly 17% of the tested compounds scored in any of these assays. Calls follow the shape of the dose curve; as a rule, active = well fitted curve in the direction sought with a large enough effect; inconclusive = small, poorly fitted or top-dose-only effect, or another doubt; inactive = no such curve, though single readings can be large; an effect the other way counts as inactive or inconclusive. Potency is read from the fitted curve at half-maximal effect.

SMILES	ATXN2 expr inh	HepG2 tox	TGFb inhibitor	TDP1 cell CPT	TDP1 cell noCPT	ATXN viability
O=C(c1cn(-c2ccccc2)nc1-c1cccs1)N1CCN(c2ccccc2)CC1	13%	5%	-1%	7.3µM*	7.3µM*	i
Nc1ccn([C@@H]2O[C@H](CO)[C@@H](O)C2O)c(=O)n1 (stereo partly drawn)	?	-23%	3%	0.037µM*	0.041µM*	i
O=C(Nc1ccc(Br)cn1)c1ccc(COc2c(F)c(F)cc(F)c2F)o1	-5%	-19%	-1%	-18%	-2%	i
Cc1ccc(C(N)=O)cc1Nc1nccc(-c2cn(C(C)C)c3cnccc23)n1	12µM*	nt	nt	nt	nt	nt
C[C@@H]1CN([C@H](C)CO)C(=O)c2cc(NS(=O)(=O)c3cn(C)cn3)ccc2O[C@H]1CN(C)C(=O)Nc1ccccc1	2%	5%	-5%	-5%	-22%	i
COCCn1cnc2c1-c1ccc(OC)c(c1)OC/C=C\COc1cccc-2c1	nt	-12%	-15%	nt	nt	nt
Cn1cccc1C(=O)Nc1nc(-c2ccccn2)cs1	?	-37%	-13%	2.6µM*	4.1µM*	?
COc1cccc2cc(C(=O)N3CCc4ccccc4C3)c(=O)oc12	85%	-3%	0%	-9%	-23%	i
CCCCn1c(SCC(=O)N2CCOCC2)nc2ccccc2c1=O	7%	-4%	3%	-21%	-10%	i
CCN(CC(=O)Nc1c(F)cccc1F)C(=O)C1CCN(c2ncnc3sc(C)c(C)c23)CC1	-12%	3%	-5%	21µM*	18µM*	i
Cc1cc(C)c(C(=O)CSc2n[nH]c(=O)n2C2CC2)cc1C	-11%	-26%	-17%	11µM*	20µM*	i
COc1ccc(-c2cccc(NS(=O)(=O)c3ccc(NC(C)=O)cc3)c2)nn1	-14%	-15%	-23%	18µM*	15µM*	?
Cc1nnc(N2CCN(c3ccccc3)CC2)c2c1nnn2Cc1ccc(F)cc1	16%	9%	4%	16µM*	?	?
CCCCNC(=O)C[C@@H]1C[C@@]2(C(=O)OCC)CCCC=C2N(Cc2ccco2)C1=O	2%	nt	nt	?	?	i
C=C(C)COc1ccc(-c2nc(N)ncc2-c2ccc(Cl)cc2)c(O)c1	nt	-107%	?	23µM*	?	nt
CCC(c1nnnn1-c1ccc2c(c1)OCCO2)N1CCN(C)CC1 (stereo not drawn)	18%	nt	nt	7%	-23%	i
CC1C/C(=N/NC(=O)c2ccc(CSc3nc4ccccc4[nH]3)cc2)CC(C)(C)C1 (stereo not drawn)	-5%	-1%	0%	-26%	-27%	i
Cc1c(CC(=O)O)c(=O)oc2cc(OCc3ccc(Br)cc3)ccc12	-1%	1%	10%	0%	5%	i
COc1ccc(C2/C=C\CN(C(=O)C3CC3)C(Cc3ccccc3)C(=O)N2Cc2ccc(F)cc2)cc1 (stereo not drawn)	nt	0%	?	nt	nt	nt
CN(Cc1ccccc1)C(=O)c1csc([C@@H]2C[C@H](O)[C@@H](CO)O2)n1	8%	-10%	1%	-8%	-1%	i
Nc1ncnc2c1ncn2Cc1c(F)cccc1Cl	9%	nt	nt	nt	nt	i
Cc1cnc(C(=O)N(c2ccccc2)C(c2ccccc2)c2nc3ccccc3[nH]2)cn1 (stereo not drawn)	39%	-3%	-6%	?	?	?
COc1ccc(Nc2nc3ccc(Cl)cc3n3nnnc23)cc1OC	15%	34%	103%	?	16µM*	i
CN(c1ccccc1)S(=O)(=O)c1cccc(C(=O)Nc2ccc3c(c2)CCC3)c1	4%	6%	-35%	5.2µM*	2.6µM*	?
CC1=C(C(=O)Nc2ccc(C)cc2C)C(c2ccc(Br)cc2)n2ncc(C(=O)Nc3cccc(C)c3)c2N1 (stereo not drawn)	nt	-5%	-17%	-4%	?	nt
SMILES	ATXN2 expr inh	HepG2 tox	TGFb inhibitor	TDP1 cell CPT	TDP1 cell noCPT	ATXN viability
COCCCNC(=O)CC1C[C@H](C(=O)N2CCCCC2)[C@@]2(C)c3[nH]c4ccc(OC)cc4c3CCN2C1=O (stereo partly drawn)	0%	-14%	12%	1%	-5%	i
O=C(c1cc[n+]([O-])cc1)N1CCCC(N2CCN(c3cccc(C(F)(F)F)c3)CC2)C1 (stereo not drawn)	-16%	-13%	-16%	10µM*	?	i
COc1ccc(C(=O)Oc2cc(/C=N/NC(N)=S)ccc2OC)cc1	-7%	-16%	?	-5%	-26%	i
Cc1nc(N)sc1N=Nc1ccc(F)cc1	16%	-3%	-3%	?	?	?
N#CC1=C(N)N2C(=C(C#N)C13CCN(Cc1ccccc1)CC3)Nc1ccccc12	6%	-12%	8%	-30%	-28%	?
CC1CCc2c(sc3nnn(CC(=O)Nc4ccc(Cl)cc4)c(=O)c23)C1 (stereo not drawn)	5%	25%	4%	?	?	i
N#Cc1ccc(CN2CCN(C(=O)Cn3nc(C(N)=O)c4ccccc4c3=O)CC2)cc1	-2%	-7%	-21%	-20%	-28%	i
CCCCn1c(N)c(N(CCC(C)C)C(=O)c2ccc(-c3ccc([N+](=O)[O-])cc3)o2)c(=O)[nH]c1=O	14µM*	6%	1%	?	?	nt
Nc1sc(Cc2ccccc2)cc1C(=O)c1c(-c2ccccc2)[nH]c2ccccc12	nt	nt	nt	3.7µM*	4.6µM*	nt
COC(=O)c1c(NC(=O)c2nc3ccccc3s2)sc2c1CC(C)(C)NC2(C)C	-15%	-43%	-13%	23µM*	21µM*	i
Cc1ccc(CS(=O)Cc2ccc(C(=O)N3CCN(c4ccc(F)cc4)CC3)o2)cc1 (stereo not drawn)	-25%	-8%	?	?	?	i
C[C@@H](NC(=O)[C@@H]1Cc2ccccc2CN1C(=O)OC(C)(C)C)C(=O)NCc1ccco1	4%	15%	0%	2%	19%	i
COc1ccc(-c2c3c(cc(C)[n+]2[O-])oc2ccc(OC)cc23)cc1	-29%	-12%	-17%	26µM*	?	?
COCCNc1ncnc2c1[nH]c1ccccc12	-34%	-48%	8%	?	12µM*	i
